From the supplement of paper PMC4466140

B1: unnamed (peptide)
chain: LSKRLPLRFPEHTSS

target: AgAbp1; experiment: SPOT peptide array binding signal intensity (averaged, normalized) (arbitrary units (background-subtracted, floor 0; scale differs between SH3 domains)); higher = stronger binding of the SH3 domain to the peptide
Description: (§1)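 GST-tagged SH3 domains from S. cerevisiae (Sc), A. gossypii (Ag), C. albicans (Ca) and S. pombe (Sp) were incubated at 10 ug/ml overnight at 4 C on cellulose SPOT membranes carrying 292 synthetic 15-mer peptides mined from the S. cerevisiae proteome (cysteines replaced by serines). Binding was detected with anti-GST antibody, HRP secondary and chemiluminescence, quantified with Genespotter, and reported as normalized spot intensities averaged over biological replicates.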

| Binder | SPOT peptide array binding signal intensity |
| --- | --- |
| B1 | 48 |

target: AgBbc1; experiment: as above
Description: as §1

| Binder | SPOT peptide array binding signal intensity |
| --- | --- |
| B1 | 5.5 |

target: AgBem1-D1; experiment: as above
Description: as §1

| Binder | SPOT peptide array binding signal intensity |
| --- | --- |
| B1 | ≤ 0 |

target: AgBzz1-D1; experiment: as above
Description: as §1

| Binder | SPOT peptide array binding signal intensity |
| --- | --- |
| B1 | 9 |

target: AgBzz1-D2; experiment: as above
Description: as §1

| Binder | SPOT peptide array binding signal intensity |
| --- | --- |
| B1 | 17 |

target: AgCyk3; experiment: as above
Description: as §1

| Binder | SPOT peptide array binding signal intensity |
| --- | --- |
| B1 | ≤ 0 |

target: AgFus1; experiment: as above
Description: as §1

| Binder | SPOT peptide array binding signal intensity |
| --- | --- |
| B1 | 102 |

target: AgHof1; experiment: as above
Description: as §1

| Binder | SPOT peptide array binding signal intensity |
| --- | --- |
| B1 | 67.5 |

target: AgHse1; experiment: as above
Description: as §1

| Binder | SPOT peptide array binding signal intensity |
| --- | --- |
| B1 | 234 |

target: AgLsb1; experiment: as above
Description: as §1

| Binder | SPOT peptide array binding signal intensity |
| --- | --- |
| B1 | 5.5 |

target: AgLsb4; experiment: as above
Description: as §1

| Binder | SPOT peptide array binding signal intensity |
| --- | --- |
| B1 | 53.5 |

target: AgMyo5; experiment: as above
Description: as §1

| Binder | SPOT peptide array binding signal intensity |
| --- | --- |
| B1 | ≤ 0 |

target: AgNbp2; experiment: as above
Description: as §1

| Binder | SPOT peptide array binding signal intensity |
| --- | --- |
| B1 | 10 |

target: AgRvs167; experiment: as above
Description: as §1

| Binder | SPOT peptide array binding signal intensity |
| --- | --- |
| B1 | 1.33 |

target: AgSho1; experiment: as above
Description: as §1

| Binder | SPOT peptide array binding signal intensity |
| --- | --- |
| B1 | 17 |

target: AgSla1-D1-D2; experiment: as above
Description: as §1

| Binder | SPOT peptide array binding signal intensity |
| --- | --- |
| B1 | 2 |

target: AgSla1-D3; experiment: as above
Description: as §1

| Binder | SPOT peptide array binding signal intensity |
| --- | --- |
| B1 | ≤ 0 |

target: CaAbp1-D1; experiment: as above
Description: as §1

| Binder | SPOT peptide array binding signal intensity |
| --- | --- |
| B1 | 462 |

target: CaAbp1-D2; experiment: as above
Description: as §1

| Binder | SPOT peptide array binding signal intensity |
| --- | --- |
| B1 | 220 |

target: CaBbc1; experiment: as above
Description: as §1

| Binder | SPOT peptide array binding signal intensity |
| --- | --- |
| B1 | 27.2 |

target: CaBem1-D1; experiment: as above
Description: as §1

| Binder | SPOT peptide array binding signal intensity |
| --- | --- |
| B1 | 10 |

target: CaBzz1-D1; experiment: as above
Description: as §1

| Binder | SPOT peptide array binding signal intensity |
| --- | --- |
| B1 | 22 |

target: CaBzz1-D2; experiment: as above
Description: as §1

| Binder | SPOT peptide array binding signal intensity |
| --- | --- |
| B1 | 60.8 |

target: CaCyk3; experiment: as above
Description: as §1

| Binder | SPOT peptide array binding signal intensity |
| --- | --- |
| B1 | 4 |

target: CaFus1; experiment: as above
Description: as §1

| Binder | SPOT peptide array binding signal intensity |
| --- | --- |
| B1 | 402 |

target: CaHof1; experiment: as above
Description: as §1

| Binder | SPOT peptide array binding signal intensity |
| --- | --- |
| B1 | 0.75 |

target: CaHse1; experiment: as above
Description: as §1

| Binder | SPOT peptide array binding signal intensity |
| --- | --- |
| B1 | 81 |

target: CaLsb1; experiment: as above
Description: as §1

| Binder | SPOT peptide array binding signal intensity |
| --- | --- |
| B1 | 1 |

target: CaLsb4; experiment: as above
Description: as §1

| Binder | SPOT peptide array binding signal intensity |
| --- | --- |
| B1 | 136 |

target: CaMyo5; experiment: as above
Description: as §1

| Binder | SPOT peptide array binding signal intensity |
| --- | --- |
| B1 | ≤ 0 |

target: CaNbp2; experiment: as above
Description: as §1

| Binder | SPOT peptide array binding signal intensity |
| --- | --- |
| B1 | 63.5 |

target: CaRvs167; experiment: as above
Description: as §1

| Binder | SPOT peptide array binding signal intensity |
| --- | --- |
| B1 | 15.2 |

target: CaRvs167-3; experiment: as above
Description: as §1

| Binder | SPOT peptide array binding signal intensity |
| --- | --- |
| B1 | 15.8 |

target: CaSho1; experiment: as above
Description: as §1

| Binder | SPOT peptide array binding signal intensity |
| --- | --- |
| B1 | 212 |

target: CaSla1-D1-D2; experiment: as above
Description: as §1

| Binder | SPOT peptide array binding signal intensity |
| --- | --- |
| B1 | ≤ 0 |

target: CaSla1-D3; experiment: as above
Description: as §1

| Binder | SPOT peptide array binding signal intensity |
| --- | --- |
| B1 | 1 |

target: ScAbp1; experiment: as above
Description: as §1

| Binder | SPOT peptide array binding signal intensity |
| --- | --- |
| B1 | 63.5 |

target: ScBbc1; experiment: as above
Description: as §1

| Binder | SPOT peptide array binding signal intensity |
| --- | --- |
| B1 | ≤ 0 |

target: ScBem1-D1; experiment: as above
Description: as §1

| Binder | SPOT peptide array binding signal intensity |
| --- | --- |
| B1 | 23.5 |

target: ScBzz1-D1; experiment: as above
Description: as §1

| Binder | SPOT peptide array binding signal intensity |
| --- | --- |
| B1 | 10.5 |

target: ScBzz1-D2; experiment: as above
Description: as §1

| Binder | SPOT peptide array binding signal intensity |
| --- | --- |
| B1 | 17 |

target: ScCyk3; experiment: as above
Description: as §1

| Binder | SPOT peptide array binding signal intensity |
| --- | --- |
| B1 | 61 |

target: ScFus1; experiment: as above
Description: as §1

| Binder | SPOT peptide array binding signal intensity |
| --- | --- |
| B1 | 81 |

target: ScHof1; experiment: as above
Description: as §1

| Binder | SPOT peptide array binding signal intensity |
| --- | --- |
| B1 | 4.25 |

target: ScHse1; experiment: as above
Description: as §1

| Binder | SPOT peptide array binding signal intensity |
| --- | --- |
| B1 | 532 |

target: ScLsb1; experiment: as above
Description: as §1

| Binder | SPOT peptide array binding signal intensity |
| --- | --- |
| B1 | 4 |

target: ScLsb2; experiment: as above
Description: as §1

| Binder | SPOT peptide array binding signal intensity |
| --- | --- |
| B1 | ≤ 0 |

target: ScLsb3; experiment: as above
Description: as §1

| Binder | SPOT peptide array binding signal intensity |
| --- | --- |
| B1 | 492 |

target: ScLsb4; experiment: as above
Description: as §1

| Binder | SPOT peptide array binding signal intensity |
| --- | --- |
| B1 | 10.5 |

target: ScMyo3; experiment: as above
Description: as §1

| Binder | SPOT peptide array binding signal intensity |
| --- | --- |
| B1 | ≤ 0 |

target: ScMyo5; experiment: as above
Description: as §1

| Binder | SPOT peptide array binding signal intensity |
| --- | --- |
| B1 | ≤ 0 |

target: ScNbp2; experiment: as above
Description: as §1

| Binder | SPOT peptide array binding signal intensity |
| --- | --- |
| B1 | 50 |

target: ScPex13; experiment: as above
Description: as §1

| Binder | SPOT peptide array binding signal intensity |
| --- | --- |
| B1 | ≤ 0 |

target: ScRvs167; experiment: as above
Description: as §1

| Binder | SPOT peptide array binding signal intensity |
| --- | --- |
| B1 | 231 |

target: ScSho1; experiment: as above
Description: as §1

| Binder | SPOT peptide array binding signal intensity |
| --- | --- |
| B1 | 952 |

target: ScSla1-D1-D2; experiment: as above
Description: as §1

| Binder | SPOT peptide array binding signal intensity |
| --- | --- |
| B1 | 6 |

target: ScSla1-D3; experiment: as above
Description: as §1

| Binder | SPOT peptide array binding signal intensity |
| --- | --- |
| B1 | 4.75 |

target: SpAbp1-D1; experiment: as above
Description: as §1

| Binder | SPOT peptide array binding signal intensity |
| --- | --- |
| B1 | 228 |

target: SpBbc1; experiment: as above
Description: as §1

| Binder | SPOT peptide array binding signal intensity |
| --- | --- |
| B1 | 1.5 |

target: SpBzz1-D1; experiment: as above
Description: as §1

| Binder | SPOT peptide array binding signal intensity |
| --- | --- |
| B1 | 132 |
